MEKK2 WT-MEK5 = modulators of MEK5 binding to wildtype MEKK2, primary screen, biochemical, multiplex bead flow cytometry, Alexa488-MEK5. binding response (% of control), % at 10 µM. AID 1531, 2009. Mitogen-activated protein kinase kinase kinase 2 (Homo sapiens), Q9Y2U5. Alexa488-MEK5 binding to MEKK2 WT; actives lie on both sides. actives 1.1% (n = 290,000); in the data active = binding response below about 67% or above about 130%
MEKK3 PB1 HTS = modulators of MEKK3-MEK5 PB1 binding, primary screen, biochemical, wildtype MEKK3, multiplex bead flow cytometry, Alexa488-MEK5. AID 1529, 2009. binding response (% of control), % at 10 µM. bead-based flow cytometry, Alexa488-MEK5 binding to MEKK3; actives lie on both sides; 0 = blocked by unlabeled MEK5, 100 = vehicle. actives 1.4% (n = 290,000);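 active = binding response more than 3 SD above or below the average of its plate-row segment, actives on both sides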;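 also: Alexa488 bead fluorescence after subtracting the streptavidin-only scavenger bead signal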
Target sequence (Q99759 whole entry, looked up): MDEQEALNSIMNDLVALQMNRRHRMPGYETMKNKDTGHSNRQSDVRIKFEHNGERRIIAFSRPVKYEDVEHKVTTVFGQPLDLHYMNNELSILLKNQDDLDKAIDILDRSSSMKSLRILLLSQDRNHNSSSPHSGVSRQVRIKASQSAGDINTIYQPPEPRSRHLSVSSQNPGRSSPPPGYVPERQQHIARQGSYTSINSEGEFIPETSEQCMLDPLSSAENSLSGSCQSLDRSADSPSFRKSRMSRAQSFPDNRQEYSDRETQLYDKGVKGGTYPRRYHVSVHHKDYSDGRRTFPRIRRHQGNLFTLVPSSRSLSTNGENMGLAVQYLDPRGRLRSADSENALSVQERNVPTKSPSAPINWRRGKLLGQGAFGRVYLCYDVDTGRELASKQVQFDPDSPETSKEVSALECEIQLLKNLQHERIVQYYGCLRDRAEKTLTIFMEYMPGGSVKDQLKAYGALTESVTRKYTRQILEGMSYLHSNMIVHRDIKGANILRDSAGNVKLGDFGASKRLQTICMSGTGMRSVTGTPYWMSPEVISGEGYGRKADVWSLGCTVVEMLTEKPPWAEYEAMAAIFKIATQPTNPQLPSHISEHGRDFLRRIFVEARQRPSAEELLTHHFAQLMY
NRP1-CendR mod = modulators of CendR peptide binding to NRP-1, primary screen, biochemical, fluorescence polarization, uHTS; FAM-RPARPAR peptide binding to NRP-1; inhibition, % at 25 µM; actives 0.85% (n = 360,000); AID 602438, 2012;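 active = inhibition or corrected inhibition above about 18%, plus a signal ratio from 0.5 to 1.5, limit read from the data, passing the limit was not always enough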
MEKK2 mut-MEK5 = MEK5 binding signal on mutant MEKK2 PB1, primary screen, biochemical, multiplex bead flow cytometry, Alexa488-MEK5; percent response, % at 10 µM; AID 1530, 2009; actives 0.35% (n = 290,000); Alexa488-MEK5 binding to MEKK2 mutant; in the data active = percent response above about 24%, passing the limit was not always enough
SKN-1 inh = suppressors of acrylamide-induced Pgst-4::GFP reporter in worms, primary screen, SKN-1 inhibitor project, whole organism, uHTS, GFP/RFP fluorescence ratio, strain VP596 | C. elegans VP596 Pgst-4::GFP/RFP ratio, 24 h | inhibition, % at 21.8 µM | actives 0.49% (n = 360,000);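 active = interference check ratio from 0.5 to 1.5 plus GFP to RFP signal ratio inhibition reaching or exceeding a fixed threshold, cut at about 30% in these data, passing the limit was not always enough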
MEKK2wt confirm = modulators of MEK5 binding to wildtype MEKK2, confirmation, biochemical, single concentration, multiplex bead flow cytometry. shares compounds with MEKK3 PB1 HTS. Alexa488-MEK5 binding to MEKK2 WT; actives lie on both sides. binding response (% of control), % at 10 µM. actives 2.4% (n = 5,900). AID 1892, 2009; in the data active = binding response below about 16% or above about 210%; inactive = in between
MEKK2mut-MEK5 = mutant MEKK2 PB1-MEK5 binding signal retest – biochemical, single concentration, multiplex bead flow cytometry, confirmation; shares compounds with MEKK3 PB1 HTS; Alexa488-MEK5 binding to MEKK2 mutant; percent response, % at 10 µM; actives 2% (n = 5,900); in the data active = percent response mostly above about 71%, no sharp cut-off; inactive = mostly below about 38%;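 also: higher means compound restores mutant binding toward wildtype level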
MEKK3 confirm = MEKK3 wild-type PB1 binding to MEK5, inhibitors, confirmation, biochemical, bead multiplex flow cytometry, single concentration, wildtype; shares compounds with MEKK3 PB1 HTS; Alexa488-MEK5 binding to MEKK3; hits give low values; binding response (% of control), % at 10 µM; actives 1.8% (n = 5,900); AID 1894, 2009;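 active = binding response below 72% of control, or above a set upper limit, though filed actives all read lower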;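 also: lower values mean stronger disruption of MEK5 binding to MEKK3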
A number is an active result; - = inactive; . = no result given; [ ] = another dose, or the depositor's remark. A selection: hits, their analogues and other compounds. The true share with any hit is near 3.2%.

SMILES	MEKK2 WT-MEK5	MEKK3 PB1 HTS	NRP1-CendR mod	MEKK2 mut-MEK5	SKN-1 inh	MEKK2wt confirm	MEKK2mut-MEK5	MEKK3 confirm
CCn1c(SCC(=O)N2CCCC2)nc2ccccc2c1=O	52[inhibitor]	74[inhibitor]	-	-	-	-	-	-
Oc1ccccc1CNc1ccc2c(c1)OCCO2	-	-	-	-	-	.	.	.
CC(C)S(=O)(=O)c1nsc2nc(=O)c(/C=C3\C=Nc4ccccc43)c(N)n12	-	129.0	-	-	-	-	-	-
O=C(Nc1nncs1)c1ccc(S(=O)(=O)c2ccccc2)cc1	-	123	-	-	-	-	-	-
CC(C)CSc1nnc2[nH]c(=O)cc(N)n12	-	60[inhibitor]	-	-	-	-	-	-
CCC(C)(C)c1ccc(OCCCC[n+]2ccccc2)c(C(C)(C)CC)c1	185	-	-	-	-	-	-	-
O=C(Nc1ccc(S(=O)(=O)Nc2nccs2)cc1)c1cnc(Cl)c(Cl)c1	-	46[inhibitor]	-	-	-	-	-	-
Cc1ccccc1-n1nc(C)c2cc(C(=O)N3CCOCC3)sc21	211.0	-	-	-	-	-	-	-
CN(CCC#N)C(=O)COC(=O)c1ccc2c(=O)n3c(nc2c1)CCC3	-	128	-	-	-	-	-	-
Cc1cc(/C=C2/SC(=O)N(CC(=O)N3CCOCC3)C2=O)c(C)n1-c1ccccc1F	-	148.0	-	-	-	-	-	-
CN1CCN(C(=O)/C=C\c2ccc(Cl)cc2)CC1	-	-	-	-	-	.	.	.
Cn1ncc2c(Nc3ccc4ccccc4c3)ncnc21	19.0[inhibitor]	14.0[inhibitor]	-	-	-	-	-	-
O=C(Nc1ccc(F)c(Cl)c1)c1ccc2c(c1)OCO2	-	-	-	-	-	.	.	.
O=C(c1ccccc1)c1nnc(-c2ccccc2F)o1	-1.0[inhibitor]	0.0[inhibitor]	-	-	-	-	-	-
O=C1CC(c2ccccc2)=NO1	.	.	-	.	-	.	.	.
CCn1c(C)c(C)c2cc(C(=O)N3CCCC3)ccc21	-	-	-	-	-	.	.	.
CCC(c1nc2ccccc2[nH]1)n1c(=O)c(-c2ccccc2)nc2ccccc21 (stereo not drawn)	.	.	-	.	-	.	.	.
COc1ccc(CCC(=O)Nc2nnc(C(C)(C)C)s2)cc1	-	-	-	-	-	.	.	.
CCCn1c(C)cc(-c2csc(N)n2)c1C	-	-	-	-	-	.	.	.
CCOC(=O)C1CCN(S(=O)(=O)CCNC(=O)c2ccc(F)cc2)CC1	.	.	-	.	-	.	.	.
Cc1ccc(S(=O)(=O)N2CCOCC2)cc1NC(=O)COC(=O)CCC(=O)c1ccc(F)cc1	.	.	-	.	-	.	.	.
CC(C)N1CCC1(C)C(=O)Nc1cc(-c2ccccc2)nn1C (stereo not drawn)	.	.	-	.	-	.	.	.
O=C(Nc1ccccc1OC(F)F)c1ccc(S(=O)(=O)N2CCOCC2)cc1	-	-	-	-	-	.	.	.
CSc1ccc(NC(=O)NN(c2ccccc2)C2CCS(=O)(=O)C2)cc1 (stereo not drawn)	.	.	-	.	-	.	.	.
O=C(NCCNC(=O)c1cc(OCC(F)(F)F)ccc1OCC(F)(F)F)Nc1cccc(C(F)(F)F)c1	142	-	-	-	-	-	-	-
SMILES	MEKK2 WT-MEK5	MEKK3 PB1 HTS	NRP1-CendR mod	MEKK2 mut-MEK5	SKN-1 inh	MEKK2wt confirm	MEKK2mut-MEK5	MEKK3 confirm
Cc1cc(C)cc(NS(=O)(=O)c2ccc(NC(=S)Nc3ccccc3)cc2)c1	-	-	-	-	-	.	.	.
Cc1ccc(-c2nn(-c3ccccc3)cc2/C=C/C(=O)OCC(=O)NC2CC2)o1	-	131	-	-	-	-	-	-
COc1ccc(-c2cc(C(F)(F)F)n3nc(C(=O)NCc4ccco4)c(Cl)c3n2)cc1	30[inhibitor]	-	-	-	-	-	-	-
CCCOc1ccc(/C=N/NC(=O)CSCc2ccc([N+](=O)[O-])cc2)cc1OCC	-	135	-	-	-	-	-	-
COc1ccccc1NS(=O)(=O)c1cc(C(=O)Nc2ccc(S(=O)(=O)Nc3onc(C)c3C)cc2)ccc1C	.	.	-	.	-	.	.	.
CCOC(=O)c1ccc(-n2c(C)nc3c(cnn3-c3ccc(Cl)cc3)c2=O)cc1	-	-	-	-	-	.	.	.
Cc1cccc(NC(=S)NCCCN2CCOCC2)c1	-	138	-	-	-	-	-	-
NS(=O)(=O)c1ccc(CCNCc2ccccc2OCc2ccc(Cl)cc2)cc1	145	-	-	-	-	-	-	-
CCC(C)N(C(=O)COC(=O)c1ccccc1SCC(=O)N1CCCC1)C1CCS(=O)(=O)C1 (stereo not drawn)	-	-	-	-	-	.	.	.
Nc1c2c(nc3sc4c(c13)CCCCC4)CCCCC2	-	139	-	-	-	-	-	-
O=C(Nc1ccc(OC(F)F)cc1)Nc1cccc(C(F)(F)F)c1	209	-	-	-	-	-	-	-
Cc1ccccc1N1CCN(CC(=O)Nc2ccccc2C(=O)NC2CC2)CC1	.	.	-	.	-	.	.	.
CCOc1ccc(/C=C/c2nc(C#N)c(NCCCN(C)C)o2)cc1	140	-	-	26	-	-	-	-
O=C(NCc1nc2ccccc2[nH]1)C1=C[C@H](C2CC2)C[C@H](OCCCCO)O1	-	79[inhibitor]	-	-	-	-	-	-
C=CCOc1ccccc1CNCCc1ccc(S(N)(=O)=O)cc1	-	-	-	-	-	.	.	.
CC(OC(=O)CCCC(=O)Nc1ccc(F)cc1)C(=O)c1ccccc1 (stereo not drawn)	-	-	-	-	-	.	.	.
